Test results as given in PubChem BioAssay AID1159580 (chemical genetic matrix, 2015).
Hit rate of the full screen: of about 5,500 compounds, about 2,000 (36%) were called active. Inconclusive results (about 18%) are left out. Cut-off read from the data, not from the text of the source: active = normalized growth mostly below about 0.91 (no sharp cut-off); inconclusive = no clear call, values can overlap the other calls; inactive = mostly above about 0.92. The list shows a part of the results.

Assay: chemical genetic growth profiling, strain panel (AID 1159580);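 note: tested at 20 µM; growth read once vehicle control cultures reached saturation at 30 °C; 1 = growth at the plate median or of vehicle wells; lower values mean less growth of the strain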
Conditions: S. cerevisiae deletion strains, growth OD

Measured: normalized growth

Oc1ccc2c(c1)OCC1c3cc4c(cc3OC21)OCO4 (stereo not drawn)
active: locus YKR001C, strain vps1, hits give low values 0.863 | locus YLR418C, strain cdc73, hits give low values 0.781 | locus YOR184W, strain ser1, hits give low values 0.826 | locus YPR163C, strain tif3, hits give low values 0.906
inactive: locus YBR021W, strain FUR4, hits give low values 0.862 | locus YBR229C, strain ROT2, hits give low values 0.957 | locus YCL029C, strain bik1, hits give low values 0.946 | locus YDL035C, strain GPR1, hits give low values 0.981 | locus YDL074C, strain BRE1, hits give low values 1.03 | locus YDL101C, strain DUN1, hits give low values 0.987 | locus YDL134C, strain PPH21, hits give low values 1.02 | locus YDL185W, strain tfp1, hits give low values 0.964 | locus YDL192W, strain arf1, hits give low values 0.944 | locus YDR101C, strain arx1, hits give low values 0.942 | locus YDR150W, strain NUM1, hits give low values 1 | locus YDR162C, strain NBP2, hits give low values 0.993 | locus YDR318W, strain mcm21, hits give low values 0.962 | locus YDR388W, hits give low values 0.966 | locus YDR502C, strain sam2, hits give low values 0.961 | locus YEL061C, strain CIN8, hits give low values 0.99 | locus YER110C, hits give low values 0.954 | locus YER155C, strain BEM2, hits give low values 1 | locus YER167W, strain BCK2, hits give low values 1 | locus YGL078C, strain dbp3, hits give low values 0.992 | locus YGL086W, strain mad1, hits give low values 0.957 | locus YGL248W, strain PDE1, hits give low values 1 | locus YGR135W, strain pre9, hits give low values 0.993 | locus YGR252W, strain gcn5, hits give low values 0.902 | locus YHR079C, strain IRE1 (second series), hits give low values 0.995 | locus YHR094C, strain hxt1, hits give low values 0.982 | locus YHR129C, strain ARP1, hits give low values 1.02 | locus YHR200W, strain rpn10, hits give low values 0.972 | locus YIL066C, strain RNR3, hits give low values 0.999 | locus YIL073C, strain SPO22, hits give low values 1.03 | locus YIL125W, strain kgd1, hits give low values 0.968 | locus YIR030C, strain dcg1, hits give low values 0.971 | locus YJL095W, strain BCK1, hits give low values 0.929 | locus YJL134W, strain LCB3, hits give low values 0.992 | locus YJL168C, strain set2, hits give low values 0.996 | locus YJL187C, strain SWE1 (second series), hits give low values 0.966 | locus YJR075W, strain HOC1, hits give low values 0.999 | locus YKL009W, strain mrt4, hits give low values 0.987 | locus YKL068W, hits give low values 1 | locus YKL085W, strain MDH1 (second series), hits give low values 1.02 | locus YKL085W, strain MDH1, hits give low values 1.02 | locus YKL190W, strain CNB1, hits give low values 1.01 | locus YLR039C, strain RIC1, hits give low values 0.982 | locus YLR058C, strain SHM2, hits give low values 0.962 | locus YLR102C, strain apc9, hits give low values 0.984 | locus YLR268W, strain sec22, hits give low values 0.906 | locus YLR371W, strain rom2, hits give low values 0.973 | locus YML016C, strain PPZ1, hits give low values 0.983 | locus YML032C, strain rad52, hits give low values 0.956 | locus YML124C, strain tub3, hits give low values 0.995 | locus YMR078C, strain ctf18, hits give low values 1 | locus YMR223W, strain ubp8, hits give low values 0.983 | locus YMR307W, strain GAS1, hits give low values 1.04 | locus YNL067W, strain RPL9B, hits give low values 1.01 | locus YNL128W, strain TEP1, hits give low values 1.01 | locus YNL233W, strain BNI4, hits give low values 1.05 | locus YNL250W, strain rad50, hits give low values 1 | locus YNL271C, strain bni1, hits give low values 0.974 | locus YNL298W, strain CLA4, hits give low values 0.939 | locus YNL307C, strain MCK1, hits give low values 0.95 | locus YNR052C, strain pop2, hits give low values 0.994 | locus YOL012C, strain htz1 1.23 | locus YOL147C, strain pex11, hits give low values 0.967 | locus YOR061W, strain CKA2, hits give low values 0.988 | locus YOR069W, strain VPS5, hits give low values 1.01 | locus YOR136W, strain idh2, hits give low values 0.982 | locus YOR144C, strain elg1, hits give low values 0.986 | locus YOR316C, strain cot1, hits give low values 0.985 | locus YPL055C, strain LGE1, hits give low values 0.963 | locus YPL241C, strain CIN2, hits give low values 1.01 | locus YPR119W, strain clb2, hits give low values 1.02 | locus YPR141C, strain kar3, hits give low values 1.01 | locus YPR167C, strain met16, hits give low values 1.01 | strain wtn01, hits give low values 0.943
